# Test results published in PubChem BioAssay AID687026 (Broad Institute, 2013).
# Results with a measured potency or affinity are listed apart. Active and inactive are the calls of the source. The rule behind the calls is not given here.
# Assay: CEM21 cell cytotoxicity, dose response, cytotoxicity control, plate reader, dry powder (AID 687026)
# Details: CEM21 cells cytotoxicity; series mostly up to 35 µM; activity change, negative = cytotoxicity: at the top concentration
Compound,"activity change, negative = cytotoxicity",outcome
Cc1noc(C)c1S(=O)(=O)N(C)C[C@@H]1Oc2ccc(NC(=O)Nc3ccccc3)cc2CC(=O)N([C@@H](C)CO)C[C@@H]1C,-2.83% (inactive),–
Cc1noc(C)c1S(=O)(=O)Nc1cccc2c1O[C@H](CN(C)Cc1ccc(C(F)(F)F)cc1)[C@@H](C)CN([C@H](C)CO)C2=O,4.39% (inactive),–
CCOc1ccc(S(=O)(=O)NCc2ccccn2)cc1,–,inactive
Cn1c(C(=O)N2CCN(c3nc4ccccc4s3)CC2)cc2sccc21,-4.66% (inactive),–
CCCC#Cc1ccc2c(c1)O[C@@H](CN(C)S(=O)(=O)c1cccc(F)c1)[C@@H](C)CN([C@H](C)CO)S2(=O)=O,-4.86% (inactive),–
Cc1noc(C)c1S(=O)(=O)Nc1cccc2c1O[C@@H](CN(C)Cc1ccc(C(F)(F)F)cc1)[C@H](C)CN([C@@H](C)CO)C2=O,-0.13% (inactive),–
Cc1noc(C)c1S(=O)(=O)Nc1cccc2c1O[C@@H](CN(C)Cc1ccc(C(F)(F)F)cc1)[C@H](C)CN([C@H](C)CO)C2=O,4.5% (inactive),–
CCOc1ccc(OCC)c(S(=O)(=O)NCc2ccncc2)c1,–,inactive
O=S(=O)(NCc1ccncc1)c1ccc2c(c1)OCCO2,-5.34% (inactive),–
CCOc1ccc(C)cc1S(=O)(=O)NCc1ccncc1,-8.49% (inactive),–
Cc1noc(C)c1S(=O)(=O)Nc1cccc2c1O[C@H](CN(C)Cc1ccc(C(F)(F)F)cc1)[C@@H](C)CN([C@@H](C)CO)C2=O,-1.88% (inactive),–
C[C@H]1CCCCO[C@@H](CN(C)Cc2ccncc2)[C@@H](C)CN([C@@H](C)CO)C(=O)c2cc(NC(=O)Nc3ccccc3)ccc2O1,-4.58% (inactive),–
Cc1ccc(S(=O)(=O)N(C)C[C@@H]2Oc3ccc(NS(=O)(=O)c4c(C)noc4C)cc3CC(=O)N([C@H](C)CO)C[C@@H]2C)cc1,0.887% (inactive),–
